Assays:
Test in all cases: log2 ratio of Biotin-Ahx-Ub-VS probe labelling (fragment/DMSO); higher = less target engagement (more negative = stronger competition), active = hit call of the paper (q ≤ 0.05, log2 ratio ≤ -1)
Details in all cases: compound concentration: 200 uM; treatment time: 3 h
USP34 = USP34 (UniProt Q70CQ2)
Outline: (§1)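 Labelling with Biotin-Ahx-Ub-VS (0.5 µM final, 1 h) followed a 3 h triplicate treatment of HEK293T lysate (495 µg per sample, Tris/CHAPS/IGEPAL buffer with protease inhibitors) with fragment at 200 µM or vehicle. Labelled DUBs were NeutrAvidin-enriched, digested with LysC and trypsin, and run by diaPASEF LC-MS/MS. The values, average log2 fragment/vehicle ratios by unpaired t-test, come from global-median-normalised Spectronaut label-free quantities. Proteins with ≥2 unique peptides were used.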

USP36 = biological target: T1, USP36 (UniProt Q9P275)
T1 sequence (whole entry): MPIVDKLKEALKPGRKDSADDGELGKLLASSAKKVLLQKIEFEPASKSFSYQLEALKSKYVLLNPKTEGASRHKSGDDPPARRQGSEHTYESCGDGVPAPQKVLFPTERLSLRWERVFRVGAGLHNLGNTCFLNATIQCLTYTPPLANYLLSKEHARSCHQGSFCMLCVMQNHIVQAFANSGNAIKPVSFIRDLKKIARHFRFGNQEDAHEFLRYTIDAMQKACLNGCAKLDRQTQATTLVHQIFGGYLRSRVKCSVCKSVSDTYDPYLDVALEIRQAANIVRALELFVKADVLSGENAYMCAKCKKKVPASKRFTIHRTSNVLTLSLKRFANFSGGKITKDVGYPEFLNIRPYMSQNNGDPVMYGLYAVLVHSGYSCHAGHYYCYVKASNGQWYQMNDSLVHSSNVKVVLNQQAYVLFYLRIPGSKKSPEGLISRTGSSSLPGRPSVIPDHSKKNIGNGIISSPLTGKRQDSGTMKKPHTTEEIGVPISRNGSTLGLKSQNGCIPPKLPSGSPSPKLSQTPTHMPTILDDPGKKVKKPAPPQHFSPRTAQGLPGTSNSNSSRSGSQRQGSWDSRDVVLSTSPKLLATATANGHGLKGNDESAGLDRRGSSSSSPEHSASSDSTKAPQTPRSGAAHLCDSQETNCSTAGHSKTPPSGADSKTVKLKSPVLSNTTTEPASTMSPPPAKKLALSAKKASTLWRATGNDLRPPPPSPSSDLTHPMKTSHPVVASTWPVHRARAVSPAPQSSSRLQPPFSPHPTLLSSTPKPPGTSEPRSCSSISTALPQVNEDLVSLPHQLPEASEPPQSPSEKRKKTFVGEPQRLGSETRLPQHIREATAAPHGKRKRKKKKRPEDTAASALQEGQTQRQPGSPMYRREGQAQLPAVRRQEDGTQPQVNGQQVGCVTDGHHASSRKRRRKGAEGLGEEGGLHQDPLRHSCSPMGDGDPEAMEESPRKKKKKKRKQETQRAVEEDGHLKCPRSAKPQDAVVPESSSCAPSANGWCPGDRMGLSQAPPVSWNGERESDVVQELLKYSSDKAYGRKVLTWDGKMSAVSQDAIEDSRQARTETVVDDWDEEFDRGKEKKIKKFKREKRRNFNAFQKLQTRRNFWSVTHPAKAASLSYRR
Outline: as §1

USP38 = biological target: T2, USP38 (UniProt Q8NB14)
T2 sequence (whole entry): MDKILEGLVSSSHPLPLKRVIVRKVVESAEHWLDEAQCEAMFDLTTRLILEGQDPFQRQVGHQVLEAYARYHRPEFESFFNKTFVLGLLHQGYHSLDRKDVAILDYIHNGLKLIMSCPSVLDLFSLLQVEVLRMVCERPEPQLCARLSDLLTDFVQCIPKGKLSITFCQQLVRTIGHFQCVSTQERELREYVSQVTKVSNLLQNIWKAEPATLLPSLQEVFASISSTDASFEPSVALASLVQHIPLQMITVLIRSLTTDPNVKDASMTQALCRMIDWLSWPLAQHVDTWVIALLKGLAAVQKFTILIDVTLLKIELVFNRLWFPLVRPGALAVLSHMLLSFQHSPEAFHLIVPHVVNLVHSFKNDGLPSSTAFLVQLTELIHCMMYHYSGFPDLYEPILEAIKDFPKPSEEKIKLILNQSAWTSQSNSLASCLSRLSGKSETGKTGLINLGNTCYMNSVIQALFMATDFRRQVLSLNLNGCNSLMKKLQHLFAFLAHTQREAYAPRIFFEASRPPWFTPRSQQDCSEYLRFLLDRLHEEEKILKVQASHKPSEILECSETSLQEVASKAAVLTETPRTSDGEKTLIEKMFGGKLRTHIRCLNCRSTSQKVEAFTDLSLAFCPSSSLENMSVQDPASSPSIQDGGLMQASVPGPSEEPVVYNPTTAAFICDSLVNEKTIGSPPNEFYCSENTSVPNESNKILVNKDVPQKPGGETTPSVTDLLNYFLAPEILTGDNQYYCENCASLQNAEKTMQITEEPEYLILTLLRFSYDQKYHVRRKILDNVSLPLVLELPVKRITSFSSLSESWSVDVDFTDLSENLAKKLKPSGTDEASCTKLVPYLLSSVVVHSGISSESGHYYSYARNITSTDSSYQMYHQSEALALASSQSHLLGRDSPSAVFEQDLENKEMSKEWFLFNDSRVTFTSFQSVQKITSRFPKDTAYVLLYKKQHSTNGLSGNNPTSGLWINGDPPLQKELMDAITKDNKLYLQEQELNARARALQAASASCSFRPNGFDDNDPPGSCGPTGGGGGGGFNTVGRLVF
Outline: as §1

USP39 = biological target: T3, USP39 (UniProt Q53GS9)
T3 sequence (whole entry): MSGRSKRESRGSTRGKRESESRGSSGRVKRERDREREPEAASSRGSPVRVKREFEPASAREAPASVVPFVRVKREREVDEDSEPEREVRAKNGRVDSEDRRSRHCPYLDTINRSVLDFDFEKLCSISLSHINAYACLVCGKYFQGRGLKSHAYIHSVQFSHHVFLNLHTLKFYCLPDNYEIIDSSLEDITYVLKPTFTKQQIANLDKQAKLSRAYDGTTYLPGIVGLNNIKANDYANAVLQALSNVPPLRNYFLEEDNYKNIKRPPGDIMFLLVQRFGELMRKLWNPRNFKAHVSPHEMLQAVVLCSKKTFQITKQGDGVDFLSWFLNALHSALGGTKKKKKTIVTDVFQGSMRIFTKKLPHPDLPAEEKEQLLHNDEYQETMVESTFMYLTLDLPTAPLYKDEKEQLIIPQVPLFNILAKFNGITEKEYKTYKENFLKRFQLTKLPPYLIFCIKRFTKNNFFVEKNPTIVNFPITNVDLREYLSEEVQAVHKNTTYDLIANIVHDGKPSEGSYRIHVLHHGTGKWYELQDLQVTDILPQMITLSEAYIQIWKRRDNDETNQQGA
Outline: as §1

USP4 = biological target: T4, USP4 (UniProt Q13107)
T4 sequence (whole entry): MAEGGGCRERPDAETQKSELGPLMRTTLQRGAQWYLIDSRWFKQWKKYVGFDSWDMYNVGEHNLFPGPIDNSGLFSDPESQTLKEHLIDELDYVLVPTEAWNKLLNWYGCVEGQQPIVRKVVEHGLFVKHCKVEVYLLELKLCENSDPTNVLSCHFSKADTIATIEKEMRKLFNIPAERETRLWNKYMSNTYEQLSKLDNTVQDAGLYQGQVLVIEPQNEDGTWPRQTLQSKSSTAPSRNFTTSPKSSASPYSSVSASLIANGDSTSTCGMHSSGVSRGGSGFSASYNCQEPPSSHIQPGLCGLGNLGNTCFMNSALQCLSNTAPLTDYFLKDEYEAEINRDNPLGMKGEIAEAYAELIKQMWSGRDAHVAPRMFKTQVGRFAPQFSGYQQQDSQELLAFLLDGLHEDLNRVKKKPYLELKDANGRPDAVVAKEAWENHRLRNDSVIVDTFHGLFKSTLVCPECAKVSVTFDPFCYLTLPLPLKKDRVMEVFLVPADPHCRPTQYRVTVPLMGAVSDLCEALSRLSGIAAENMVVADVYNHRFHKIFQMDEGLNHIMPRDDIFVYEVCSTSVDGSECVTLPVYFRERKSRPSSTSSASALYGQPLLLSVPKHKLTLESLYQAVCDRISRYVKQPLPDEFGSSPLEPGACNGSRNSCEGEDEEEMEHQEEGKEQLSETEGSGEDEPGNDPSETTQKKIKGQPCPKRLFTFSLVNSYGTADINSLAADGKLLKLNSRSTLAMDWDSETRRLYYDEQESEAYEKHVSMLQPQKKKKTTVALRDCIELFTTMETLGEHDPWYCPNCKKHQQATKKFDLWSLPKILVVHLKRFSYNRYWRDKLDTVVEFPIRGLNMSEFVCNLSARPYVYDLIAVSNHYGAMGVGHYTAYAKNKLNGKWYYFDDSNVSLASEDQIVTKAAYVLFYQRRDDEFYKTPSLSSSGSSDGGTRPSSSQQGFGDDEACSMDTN
Outline: as §1

Measured: log2 ratio of Biotin-Ahx-Ub-VS probe labelling

Chain of USP34 (Q70CQ2 whole entry, the tested form may be a part): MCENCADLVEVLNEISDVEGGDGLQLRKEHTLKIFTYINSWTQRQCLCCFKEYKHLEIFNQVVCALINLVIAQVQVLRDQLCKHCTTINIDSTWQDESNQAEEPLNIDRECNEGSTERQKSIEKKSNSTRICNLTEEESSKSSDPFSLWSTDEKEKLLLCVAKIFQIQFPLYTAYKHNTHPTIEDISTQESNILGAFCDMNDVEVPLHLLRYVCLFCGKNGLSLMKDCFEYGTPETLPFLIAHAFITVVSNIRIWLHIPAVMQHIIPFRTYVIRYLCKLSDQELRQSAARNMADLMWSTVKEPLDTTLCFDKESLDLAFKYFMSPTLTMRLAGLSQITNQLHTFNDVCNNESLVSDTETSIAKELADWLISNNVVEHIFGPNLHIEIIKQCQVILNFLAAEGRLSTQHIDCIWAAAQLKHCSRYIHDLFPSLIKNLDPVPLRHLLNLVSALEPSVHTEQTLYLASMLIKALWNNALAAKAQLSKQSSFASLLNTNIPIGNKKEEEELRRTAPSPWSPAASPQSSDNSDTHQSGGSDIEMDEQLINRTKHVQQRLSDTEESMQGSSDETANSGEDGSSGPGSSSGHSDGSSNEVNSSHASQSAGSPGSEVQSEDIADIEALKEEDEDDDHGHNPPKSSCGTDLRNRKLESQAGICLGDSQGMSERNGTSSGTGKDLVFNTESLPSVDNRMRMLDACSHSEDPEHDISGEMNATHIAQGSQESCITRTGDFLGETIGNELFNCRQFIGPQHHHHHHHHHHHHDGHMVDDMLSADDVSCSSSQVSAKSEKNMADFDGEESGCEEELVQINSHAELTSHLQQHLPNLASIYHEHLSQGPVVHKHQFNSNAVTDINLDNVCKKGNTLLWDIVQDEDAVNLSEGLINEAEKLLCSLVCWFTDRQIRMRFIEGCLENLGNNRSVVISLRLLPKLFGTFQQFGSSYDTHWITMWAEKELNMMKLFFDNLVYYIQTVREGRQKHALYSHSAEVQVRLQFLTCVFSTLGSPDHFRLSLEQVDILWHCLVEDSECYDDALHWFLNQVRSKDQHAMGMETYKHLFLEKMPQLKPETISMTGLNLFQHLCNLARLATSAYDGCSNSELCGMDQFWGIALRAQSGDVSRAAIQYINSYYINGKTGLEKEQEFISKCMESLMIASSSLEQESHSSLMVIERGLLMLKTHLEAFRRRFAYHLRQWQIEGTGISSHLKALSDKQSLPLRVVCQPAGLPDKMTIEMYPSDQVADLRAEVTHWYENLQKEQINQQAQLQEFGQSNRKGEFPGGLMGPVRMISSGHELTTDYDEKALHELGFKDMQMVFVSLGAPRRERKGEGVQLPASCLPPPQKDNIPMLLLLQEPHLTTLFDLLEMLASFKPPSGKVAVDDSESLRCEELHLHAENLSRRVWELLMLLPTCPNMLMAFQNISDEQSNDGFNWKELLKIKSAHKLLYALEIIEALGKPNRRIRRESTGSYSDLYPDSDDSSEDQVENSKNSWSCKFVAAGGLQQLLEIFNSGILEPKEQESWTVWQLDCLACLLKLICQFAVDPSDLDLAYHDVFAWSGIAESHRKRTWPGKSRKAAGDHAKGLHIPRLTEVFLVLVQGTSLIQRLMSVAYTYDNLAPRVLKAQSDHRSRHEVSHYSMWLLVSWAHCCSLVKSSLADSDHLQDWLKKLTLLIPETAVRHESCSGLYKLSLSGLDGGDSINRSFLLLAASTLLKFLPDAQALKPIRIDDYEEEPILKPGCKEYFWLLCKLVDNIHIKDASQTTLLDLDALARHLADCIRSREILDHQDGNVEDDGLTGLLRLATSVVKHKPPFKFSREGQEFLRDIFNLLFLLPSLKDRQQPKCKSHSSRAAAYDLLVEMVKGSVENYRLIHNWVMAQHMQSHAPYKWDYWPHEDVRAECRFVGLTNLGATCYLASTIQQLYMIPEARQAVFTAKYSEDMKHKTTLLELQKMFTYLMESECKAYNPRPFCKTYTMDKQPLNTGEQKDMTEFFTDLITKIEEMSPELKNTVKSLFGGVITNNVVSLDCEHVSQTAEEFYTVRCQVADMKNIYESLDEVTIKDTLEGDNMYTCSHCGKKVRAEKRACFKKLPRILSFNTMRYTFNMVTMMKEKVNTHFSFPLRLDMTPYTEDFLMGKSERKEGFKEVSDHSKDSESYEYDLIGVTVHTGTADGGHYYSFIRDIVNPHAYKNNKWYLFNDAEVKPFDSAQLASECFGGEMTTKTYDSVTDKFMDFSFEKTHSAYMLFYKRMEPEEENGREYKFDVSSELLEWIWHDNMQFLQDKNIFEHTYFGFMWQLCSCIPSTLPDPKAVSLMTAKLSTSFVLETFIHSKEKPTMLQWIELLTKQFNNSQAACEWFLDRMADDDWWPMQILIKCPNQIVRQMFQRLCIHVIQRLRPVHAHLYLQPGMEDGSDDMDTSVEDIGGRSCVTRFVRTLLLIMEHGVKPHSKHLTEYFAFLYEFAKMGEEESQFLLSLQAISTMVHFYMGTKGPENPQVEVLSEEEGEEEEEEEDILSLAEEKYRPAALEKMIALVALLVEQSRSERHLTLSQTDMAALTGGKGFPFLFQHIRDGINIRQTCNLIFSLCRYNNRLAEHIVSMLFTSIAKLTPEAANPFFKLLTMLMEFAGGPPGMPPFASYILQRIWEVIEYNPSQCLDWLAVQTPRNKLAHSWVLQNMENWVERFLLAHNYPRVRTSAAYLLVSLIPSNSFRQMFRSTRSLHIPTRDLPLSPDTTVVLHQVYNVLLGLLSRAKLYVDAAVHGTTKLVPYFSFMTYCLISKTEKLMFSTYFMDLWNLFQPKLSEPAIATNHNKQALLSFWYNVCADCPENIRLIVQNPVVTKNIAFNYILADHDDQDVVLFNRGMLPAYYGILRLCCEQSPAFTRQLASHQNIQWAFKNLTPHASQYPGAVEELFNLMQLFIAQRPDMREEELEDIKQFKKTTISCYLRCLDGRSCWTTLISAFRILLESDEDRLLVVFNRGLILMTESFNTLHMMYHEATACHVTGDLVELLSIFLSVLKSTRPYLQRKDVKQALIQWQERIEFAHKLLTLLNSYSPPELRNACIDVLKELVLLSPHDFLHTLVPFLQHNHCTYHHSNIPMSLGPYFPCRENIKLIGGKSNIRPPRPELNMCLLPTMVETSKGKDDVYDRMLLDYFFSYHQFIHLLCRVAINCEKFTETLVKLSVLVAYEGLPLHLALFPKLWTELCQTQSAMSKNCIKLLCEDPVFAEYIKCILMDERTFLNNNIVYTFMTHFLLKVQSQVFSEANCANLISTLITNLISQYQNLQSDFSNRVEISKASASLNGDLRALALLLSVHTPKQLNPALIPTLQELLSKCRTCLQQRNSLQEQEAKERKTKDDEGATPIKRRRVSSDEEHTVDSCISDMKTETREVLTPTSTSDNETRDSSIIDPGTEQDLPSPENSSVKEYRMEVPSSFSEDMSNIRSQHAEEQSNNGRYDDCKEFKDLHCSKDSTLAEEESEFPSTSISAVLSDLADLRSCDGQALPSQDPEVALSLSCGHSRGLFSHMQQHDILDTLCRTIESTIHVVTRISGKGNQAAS

C[C@H]1CN(C(=O)CCl)CCN1C(=O)c1cnn(C)c1.Cl
inactive: USP34 -0.052 | USP36 -0.171 | USP38 -0.0453 | USP39 0.0473 | USP4 -0.115
